A selection: hits, their analogues and other compounds. The true share with any hit is near 12%.
JMJD2A Tudor = blocks the human JMJD2A Tudor domain; O75164; AlphaScreen JMJD2A-Tudor / H3K4me3 peptide binding; Potency, µM (doses to about 114 µM), most hits filed as inhibitors; hit rate 4.4% among 390,000; AID 504339; also: nearly all actives have a fitted effect of over 50% in size
HP1b binding inh = blocks HP1-beta chromodomain binding to methylated histone tails. P83916. AlphaScreen HP1-beta / biotin-H3K9me3 peptide binding. Potency, µM (doses to about 114 µM), actives largely listed as inhibitors. hit rate 0.56% among 390,000; also: nearly all actives have a fitted effect of over 70% in size
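HP1-beta protein (50 nM final) preincubated 30 min at room temperature with biotinylated H3(1-18)K9me3 peptide (50 nM) in PBS pH 7.4, 0.01% Tween-20, then compound added for 30 min. AlphaScreen streptavidin donor/nickel chelate acceptor beads (10 ug/mL final), 30 min dark, luminescence read.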
G9a block = blocks human histone lysine methyltransferase G9a | Q96KQ7 | G9a H3K9 monomethylation, AlphaScreen, 2 h | Potency, µM (series often up to 102 µM), hits mostly inhibitors | hit rate 8.8% among 350,000 | AID 504332; also: nearly all actives have a fitted effect of over 75% in size
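Step 1: enzyme (final 20 nM) with compound, 15 min RT. Step 2: substrate peptide 500 nM and SAM 20 uM, 2 h RT. Step 3: anti-H3K9me1 antibody and AlphaScreen beads, 10 min, then plate read.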
BAZ2B block = blocks human BAZ2B; Q9UIF8; AlphaScreen BAZ2B-H3K14Ac peptide displacement; Potency, µM (doses to about 114 µM), most hits filed as inhibitors; hit rate 4.4% among 360,000; AID 504333; also: nearly all actives have a fitted effect of over 60% in size
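AlphaScreen luminescence quantifies BAZ2B engagement of H3K14Ac peptide; the protein and biotinylated peptide are both at 50 nM final, buffer PBS pH 7.4 with 0.01% Tween-20, all steps at room temperature.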
PLK1 PBD block = inhibitors of human PLK1 polo-box domain binding; hit rate 2.8% among 360,000; Plk1 PBD binding of FITC phosphopeptide, fluorescence polarization; AID 720504; Potency, µM, usual class: inhibitors; also: series mostly up to about 57 µM; nearly all actives have a fitted effect of over 65% in size
PI5P4Ka inh = blocks human PI5P4K alpha kinase activity; P48426; PI5P4Kalpha enzyme, ADP-Glo luminescence, 60 min; stronger effect = lower value; max response, %; hit rate 1.2% among 330,000; AID 652105; active = max response of -50% or lower; inconclusive = between -30% and -50%; inactive = -30% or higher; also: value at the top dose of about 77 µM
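ADP-Glo luminescence end-point read after a 60 min room-temperature kinase reaction of PI5P4Kalpha plus substrate, initiated with ATP at 5 microM final. Buffer: 0.038 M HEPES pH 7.4, EGTA, 0.1% CHAPS, 5% DMSO.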
Large screens that a line does not name were inactive. Unless noted, calls follow the shape of the dose curve; as a rule, active = well fitted curve in the direction sought with a large enough effect; inconclusive = small, poorly fitted or top-dose-only effect, or another doubt; inactive = no such curve, though single readings can be large; an effect the other way counts as inactive or inconclusive.

O=C(CCc1nc2sc3c(c2c(=O)[nH]1)CCCC3)N1CCN(c2ccccc2)CC1	BAZ2B block 56.2µM, PI5P4Ka inh inconclusive
Cn1cccc1/C=N/n1cnnc1	G9a block inconclusive, BAZ2B block 79µM
COC(=O)C1=C(C)N(CCCC(=O)O)C(=O)NC1c1ccc(C#N)cc1 (configuration not stated)	PI5P4Ka inh -63 (no result: G9a block, BAZ2B block)
CC1(C)CC(=O)C(N=Nc2c(Cl)cc(Cl)cc2Cl)=C(O)C1	JMJD2A Tudor 50µM, BAZ2B block inconclusive
Cc1ccc(N2CC(C(=O)Nc3nnc(SCc4ccccn4)s3)CC2=O)cc1 (configuration not stated)	G9a block 45µM
COc1ccc(-c2cc(=Nc3ccc(C(=O)O)cc3)c3cc(C)ccc3o2)cc1	JMJD2A Tudor inconclusive, G9a block inconclusive (no result: BAZ2B block)
CN(CC(=O)Nc1ccc(N2CCOCC2)cc1)C(=O)CSc1ccccc1F	G9a block inconclusive, PLK1 PBD block inconclusive
C[C@@H]1O[C@@H](OC2C(O)C(OCCc3ccc(O)c(O)c3)OC(CO)C2OC(=O)/C=C/c2ccc(O)c(O)c2)[C@H](O)[C@H](O)[C@H]1O (some centres not stated)	G9a block inconclusive, BAZ2B block 32µM (no result: JMJD2A Tudor, HP1b binding inh, PLK1 PBD block, PI5P4Ka inh)
Cc1cc(C)c2c(=O)n(CC(=O)NCCCN3CCN(c4ccccc4F)CC3)sc2n1	JMJD2A Tudor 1µM, HP1b binding inh 2.51µM, G9a block 1.12µM, BAZ2B block inconclusive, PLK1 PBD block 2.12µM, PI5P4Ka inh -77.1
CCOC(=O)C1=C(O)c2ccccc2C(=O)/C1=C\c1ccc(C)cc1	JMJD2A Tudor 40µM, HP1b binding inh 35µM, G9a block 2.5µM, BAZ2B block 20µM, PLK1 PBD block 0.67µM, PI5P4Ka inh -56
Cc1ccccc1CSCC(=O)NC(=O)NCc1ccco1	JMJD2A Tudor 45µM, HP1b binding inh inconclusive, G9a block 45µM (no result: PI5P4Ka inh)
Cn1c2cc(Br)sc2c2cnn(Cc3ccccc3F)c(=O)c21	none (no result: HP1b binding inh, G9a block, BAZ2B block, PLK1 PBD block, PI5P4Ka inh)
COc1ccc(/C=C/C(=O)c2cc(F)ccc2OC(=O)c2ccccc2)cc1OC	none (no result: G9a block, BAZ2B block)
Cc1nc(NCCc2ccccc2)sc1C(=O)N(C)C	G9a block 25.1µM, PLK1 PBD block 18.9µM
Cc1ccc2c(c1)c(C)cc[n+]2Cc1ccccc1	G9a block 50µM
COc1cccc(OC)c1OCCCNC1CCCC1	JMJD2A Tudor 25.1µM, HP1b binding inh inconclusive, BAZ2B block inconclusive (no result: G9a block)
COc1ccc(-c2nc(CNS(=O)(=O)c3cccc(F)c3)cs2)cc1	none (no result: PLK1 PBD block, PI5P4Ka inh)
Cc1nnc(SCC(=O)Nc2ccc(N3CCOCC3)cc2)n1Cc1ccccc1	none
CCCCn1c(N)c(N(CC(C)C)C(=O)Cn2c(=O)oc3ccccc32)c(=O)[nH]c1=O	none
COc1ccc2sc(N(CCCN(C)C)C(=O)c3ccc(S(=O)(=O)N4CCCc5ccccc54)cc3)nc2c1	JMJD2A Tudor 20µM, HP1b binding inh inconclusive, G9a block 39.8µM, BAZ2B block 28.2µM
CCC1(c2ccccc2)NC(=S)N(c2ccc(C)cc2)N1 (configuration not stated)	G9a block inconclusive
COc1ccc(Nc2cc(C)nc(N3CCN(C(=O)c4ccc5c(c4)OCO5)CC3)n2)cc1	none
Cc1cn2c(=O)cc(COC(=O)c3ccc(NC(=O)c4ccc(C(C)(C)C)cc4)cc3)nc2s1	none (no result: PLK1 PBD block, PI5P4Ka inh)
Cc1cccc(C)c1OCc1cc(=O)n2c3c(sc2n1)CCCC3	none (no result: PLK1 PBD block, PI5P4Ka inh)
CCOc1cc(/C=C2\SC(=S)N(N3CCOCC3)C2=O)ccc1O	none
COc1ccc(NS(=O)(=O)c2cccc(NC(=O)c3ccc(Cl)nc3)c2)cc1	none
COc1cccc(NC(=O)NCCCN2CCN(c3ccc(F)cc3)CC2)c1	none
CC(C)CNC(=O)[C@H]1N2C(=O)c3ccccc3C2SC1(C)C (some centres not stated)	none
COC(=O)C1=C(C)N(Cc2ccccc2)C(=NCc2cccc(Cl)c2)N[C@H]1c1cccc(F)c1	none (no result: G9a block)
OB(O)c1cc2ccccc2s1	none (no result: G9a block, BAZ2B block, PLK1 PBD block, PI5P4Ka inh)
N#Cc1ccc(C(=O)OCC(=O)Nc2ccc(N3CCOCC3)cc2)cc1	G9a block 10µM (no result: BAZ2B block)
COCc1nn2c(=O)cc(N3CCNCC3)nc2s1	none (no result: HP1b binding inh, G9a block, BAZ2B block, PLK1 PBD block, PI5P4Ka inh)
CC(O)c1cccc(-c2ccc(CN3C[C@]4(CO)O[C@@H](CO)C[C@@H]4S3(=O)=O)cc2)c1 (some centres not stated)	PLK1 PBD block 27µM, PI5P4Ka inh inconclusive (no result: G9a block, BAZ2B block)
CCc1ccc(NC(=O)c2sc3nc(C)c(Cl)c(C)c3c2NC(=O)c2ccccc2)cc1	none (no result: PLK1 PBD block, PI5P4Ka inh)
Cc1ccc(S(=O)(=O)NNC(=O)c2snnc2C)cc1	JMJD2A Tudor 79µM, G9a block 10µM
COCCn1nnnc1CN1CCN(c2cccc(C(F)(F)F)c2)CC1	G9a block inconclusive, BAZ2B block 79.4µM, PLK1 PBD block inconclusive
CCc1cc2ccc(OC)cc2nc1SCC(=O)N1CCN(C(=O)c2ccco2)CC1	JMJD2A Tudor inconclusive, BAZ2B block inconclusive
CCOc1cc(/C=C2\SC(N)=NC2=O)ccc1O	G9a block 56µM, PI5P4Ka inh inconclusive
COC(=O)c1ccccc1NC1=C/C(=N\S(=O)(=O)c2ccc(C(=O)O)cc2)c2ccccc2C1=O	JMJD2A Tudor 20µM, HP1b binding inh 16µM, G9a block 8.9µM, BAZ2B block 8.9µM, PLK1 PBD block inconclusive, PI5P4Ka inh inconclusive
O=C(CSc1n[nH]c(=O)n1Cc1ccccc1)Nc1ccc(N2CCOCC2)cc1	G9a block 56µM
Cn1cccc1/C=N/N1CCN(c2ccccc2)CC1	HP1b binding inh inconclusive, G9a block 32µM, BAZ2B block 50µM
COc1cc(OC)cc(C2=Nn3c(nnc3-c3cccc(OC)c3)SC2)c1	none (no result: HP1b binding inh, G9a block, BAZ2B block, PLK1 PBD block, PI5P4Ka inh)
CN1c2ccccc2N(C)C1(C)c1cccc2ccccc12	JMJD2A Tudor 45µM, HP1b binding inh inconclusive, G9a block 1.4µM, BAZ2B block inconclusive
COc1ccc(C(O)c2nc(-c3cccc(NC(C)=O)c3)cs2)cc1 (configuration not stated)	none (no result: JMJD2A Tudor, HP1b binding inh, G9a block, BAZ2B block)
Cc1oc2ncnc(N3CCCCC3)c2c1C(=O)NCC1CCN(Cc2ccc(F)cc2)CC1	none (no result: PLK1 PBD block, PI5P4Ka inh)
Cc1ccc(/C=N/n2c(-c3ccco3)n[nH]c2=S)s1	JMJD2A Tudor 20µM, G9a block 1.3µM
COc1ccc(Nc2nc(NCCN3CCOCC3)nc(Nc3ccc(OC)cc3)n2)cc1	JMJD2A Tudor inconclusive, G9a block inconclusive, BAZ2B block 44.7µM
Cc1cccc2cc(C(c3nnnn3CC3CCCO3)N3CCc4ccccc4C3)c(=O)[nH]c12 (configuration not stated)	G9a block 3.2µM (no result: PI5P4Ka inh)
CCOc1ccc(CNc2nnnn2C)cc1	none

Source: PubChem BioAssay (National Center for Advancing Translational Sciences (NCATS))
